Experimental findings from PubChem BioAssay (Tox21) are described below.

Results filed as inconclusive are left out. Activity calls are given as the source filed them. Unless noted, the call rests on the fitted dose curve; in most records, active means well fitted curve in the direction sought with a large enough effect in the repeat runs; inconclusive means weak or mixed curves; inactive means no such curve, though single readings can be large; an effect the other way counts as inactive or inconclusive.

Assay [1] can be described thus: qHTS assay to identify small molecule agonists of the RXR signaling pathway - cell viability counter screen (AID 1159529).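 Further: HEK 293T cells carrying an RXR-alpha UAS beta-lactamase reporter; series mostly up to about 77 µM; nearly all actives have a fitted effect of over 50% in size.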 In a few lines: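 Viability read-out for the RXR-alpha agonist qHTS: luminescent CellTiter-Glo signal after 30 min at RT. HEK 293T bla reporter cells, 2% charcoal-stripped FBS, 16 hr compound incubation; tetraoctyl ammonium bromide as cytotoxic control.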
For orientation: Quantitative high-throughput screening tests each substance at several concentrations.

The nature of assay [2]: qHTS assay to identify small molecule antagonists of the retinoid acid receptor (RAR) signaling pathway - cell viability counter screen (AID 1159551). Further: nearly all actives have a fitted effect of over 35% in size. In short, it runs like this: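 C3RL4 cells were seeded overnight at 37 C, then treated with compounds plus 1 uM (final) retinol for 6 h at 37 C. Viability was read as ATP by CellTiter-Glo luminescence after 30 min at room temperature.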

Assay [3] in a line: qHTS assay to identify small molecule antagonists of the retinoic acid receptor (RAR) signaling pathway (AID 1159552; further: nearly all actives have a fitted effect of over 50% in size). In a few lines: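 Using a RARE-driven luciferase construct in C3RL4 cells, retinol at 1 uM final provided the agonist stimulus while compounds were co-applied. After 6 hours at 37 C, luminescence was recorded to flag inhibitors of retinol signaling.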
Assay [4] can be described thus: qHTS assay to identify small molecule agonists of the retinoic acid receptor (RAR) signaling pathway (AID 1159553). Further: potency means the concentration at half of the fitted maximal effect. In a few lines: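 C3RL4 cells carrying a RARE luciferase reporter were plated overnight at 37 C, then exposed to compounds in DMSO for 6 hr at 37 C and 5% CO2. Luminescence was read 30 min after luciferase reagent addition at room temperature.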
The nature of assay [5]: qHTS assay to identify small molecule agonists of the estrogen related receptor (ERR) signaling pathway (AID 1224820). In short, it runs like this:
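Quantitative HTS of the LOPAC library used NTP ERR reporter cells treated 18 h at 37 C. Signal is luminescence after One-Glo addition and a 30 min room-temperature incubation.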

The subject of assay [6] is estrogen-related receptor alpha (ERRalpha) with PGC-1alpha coactivator, human. Description: qHTS assay to identify small molecule antagonists of the estrogen related receptor signaling pathway with the pleiotropic PPARgamma coactivator (PGC) (AID 1224821; calls by dose curve;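 further: series mostly up to about 46 µM; lower luminescence signal means antagonism of PGC/ERR signalling; nearly all actives have a fitted effect of over 50% in size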). In short, it runs like this:
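Quantitative HTS for antagonism: PGC/ERR cells received compounds after 6 h attachment and were incubated 18 h at 37 C, with luminescence (One-Glo) as the endpoint.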

Assay [7] is described as follows: qHTS assay to identify small molecule agonists of the estrogen related receptor signaling pathway with the pleiotropic PPARgamma coactivator (PGC) (AID 1224823). In short, it runs like this: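 Cell-based luciferase assay in the NTP-supplied PGC/ERR line, 2,000 cells/well; 18 h compound exposure at 37 C, luminescence after One-Glo.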
Assay [8] in a line: qHTS assay to identify small molecule antagonists of the estrogen related receptor (ERR) signaling pathway - cell viability counter screen (AID 1224818).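 Further: series mostly up to about 46 µM; viability measured after 17.5 h of compound exposure.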 In a few lines:
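ERR reporter cells plated 6 h at 37 C/5% CO2, then compounds in DMSO pin-transferred and incubated 17.5 h at 37 C. Viability read as CellTiter-Fluor fluorescence after 30 min at 37 C.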

Assay [9] in a line: qHTS assay to identify small molecule antagonists of the estrogen related receptor signaling pathway with the pleiotropic PPARgamma coactivator (PGC) cell viability counter screen (AID 1224822; further: series mostly up to about 46 µM). In short, it runs like this:
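PGC/ERR cells were seeded at 2,000 cells/well, rested 6 h at 37 C/5% CO2, then given compounds in DMSO by pin tool and incubated 17.5 h at 37 C. Viability came from CellTiter-Fluor fluorescence after 30 min.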

For `CCC1(CCC(C)C)C(=O)NC(=O)NC1=O`, the Potency result in assay [1], in assay [2], in assay [3] and in [4] was “inactive” each time.

On to `O=C(O)C(Cl)(Cl)Br`, for which the Potency result in [1], in [2], in assay [3] and in [4] was “inactive” in each case.

On to `CCc1cnc(C2=NC(C)(C(C)C)C(=O)N2)c(C(=O)O)c1` (stereo not drawn), for which the Potency result in [1], in assay [2], in assay [3] and in assay [4] was “inactive” throughout.

As for `CCOP(=S)(OCC)Oc1ccc(S(C)=O)cc1` (stereo not drawn), the Potency entry in assay [1], in assay [2], in [3] and in [4] was “inactive” each time.

`OCCCl`: the Potency result in assay [1], in assay [2], in assay [3] and in assay [4] was “inactive” each time.

For `N#CC(C#N)=C(C#N)C#N`, the Potency entry in assay [1], in [2], in assay [3] and in assay [4] was “inactive” in each case.

Turning to `CCCCCl`, the Potency result in assay [1], in [2], in [3] and in [4] was “inactive” each time.

In the case of `O=S(=O)(c1ccccc1)c1ccccc1`, the Potency result in [1], in assay [2], in assay [3] and in [4] was “inactive” throughout.

`CCOP(=S)(OCC)SCSc1cc(Cl)ccc1Cl`: the Potency entry in assay [1], in assay [2], in assay [3] and in [4] was “inactive” in each case.

With `CCCN(CCC)C(=O)Cc1c(-c2ccc(Cl)cc2)nc2ccc(Cl)cn12`, the Potency result in assay [1], in assay [2], in assay [3] and in assay [4] was “inactive” throughout.

As to `O=C(O)c1cc(Cl)ccc1Cl`, the Potency entry in assay [1], in assay [2], in [3] and in assay [4] was “inactive” throughout.

As for `Clc1ccccc1`, the Potency result in assay [1], in [2], in assay [3] and in [4] was “inactive” each time.

Regarding `C=CCc1ccc(OC(=O)Cc2ccccc2)c(OC)c1`, the Potency result in assay [1], in assay [2], in [3] and in assay [4] was “inactive” each time.

For the compound `COC(=O)C1(O)c2ccccc2-c2ccccc21`, the Potency entry in assay [1], in [2], in assay [3] and in assay [4] was “inactive” in each case.

For the compound `C[N+](C)(C)CC1CO1` (stereo not drawn), the Potency result in [1], in [2], in assay [3] and in assay [4] was “inactive” throughout.

For the compound `NC(=S)c1c(Cl)cccc1Cl`, the Potency entry in assay [1], in assay [2], in [3] and in assay [4] was “inactive” throughout.

On to `CC(C)c1ccc(NC(=O)N(C)C)cc1`, for which the Potency entry in [1], in assay [2] and in [3] was “inactive” each time. Besides, the Potency in [4] is 13.7 µM (active).

As for `NNCCO`, the Potency result in [1], in [2], in assay [3] and in assay [4] was “inactive” each time.

Consider `CCCCCCCCCCCCN(C)C`, for which the Potency result in [1], in assay [2], in assay [3] and in assay [4] was “inactive” throughout.

For `CCCCCCCCP(=O)(O)O`, the Potency entry in assay [1], in assay [2], in assay [3] and in assay [4] was “inactive” each time.

Take `CC(C)(C)NCC(O)c1ccccc1Cl` (stereo not drawn): the compound was called inactive in assay [5], in assay [6] and in assay [7].

For `Cc1cccc(C)c1NC1=NCCCS1`, the call in [5] was inactive.

On to `CCC1(C2=NCCN2)Cc2ccccc2O1` (stereo not drawn), for which the compound was called inactive in assay [6] and in [7].

Turning to `COc1ccccc1N1CCNCC1`, the compound was called inactive in [8] and in assay [9].
